Data on five compounds can be found in PubChem BioAssay.

One assay has as its target Albumin (Bos taurus) (UniProt P02769). The assay can be described thus: compounds binding labelled BSA control protein – biochemical, small-molecule microarray, Alexa647 label, 635/667 nm fluorescence, artefact control for SMM control protein annotation, profiling panel (AID 1118).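 Further: score merges 667 nm emission intensity and signal-to-noise per printed compound spot.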 Conditions: BSA-A647 binding, fluorescence 635 nm, higher = more signal.
A short description of assay [1]: probe aXIP binding to arrayed compounds – biochemical, NeuroSMM set, 635/667 nm fluorescence, primary screen (AID 1119).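 Further: probe is the protein aXip251-270 applied at 1 µg/mL to compound-printed slides; binding of probe to printed compounds measured as 667 nm fluorescence plus signal to noise.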 Conditions: small-molecule microarray, higher = more signal, called active from +8 up or from −8 down.
The nature of assay [2]: probe aNOTCH3 binding on compound microarray – biochemical, small-molecule microarray, 635/667 nm fluorescence, primary screen (AID 1120).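 Further: probe is a biotin-tagged antibody raised against NOTCH3 rather than NOTCH3 protein; score merges spot fluorescence near 667 nm with spot signal to noise.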 Conditions: higher = more signal.
The nature of assay [3]: probe aNOTCH2 binding on compound microarray – biochemical, small-molecule microarray, 635/667 nm fluorescence, primary screen (AID 1121).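 Further: score merges feature fluorescence read at 667 nm with its signal to noise.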 Conditions: higher = more signal.
For assay [4], the target named is Carbonic anhydrase 2 (Homo sapiens) (UniProt P00918). Nature of the assay: compounds binding carbonic anhydrase 2 – biochemical, small-molecule microarray, Alexa647-labelled CAII, profiling panel (AID 1122). As to conditions: CAII-A647 binding fluorescence, higher = more signal.
Assay [5] can be described thus: COS7 lysate on small-molecule microarray, probe aHis, 635 nm (AID 1123).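 Further: z-score combines 667nm fluorescence intensity with signal-to-noise per printed compound spot.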 Conditions: COS7 cell lysate, fluorescence, higher = more signal.
A short description of assay [6]: probe aLAP1 signal on lysate-treated microarray – cell lysate, small-molecule microarray, COS7 lysate, primary screen (AID 1124).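 Further: lysate comes from COS7 cells expressing LAP1 and is applied at 0.3 µg/mL; score merges spot fluorescence near 667 nm with signal-to-noise over triplicate slides.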 Conditions: probe aLAP1, fluorescence, higher = more signal.
The subject of the next assay is Sam68 (KHDRBS1). Nature of the assay: compounds binding KHDRBS1 protein – biochemical, small-molecule microarray, 635 nm fluorescence, primary screen (AID 1125).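 Further: score merges 667 nm channel intensity with signal to noise over triplicate slides.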 As to conditions: higher = more signal.
For assay [7], the system named is Chordin-like protein 2 (CHRDL2). Nature of the assay: compounds binding chordin-like 2 – biochemical, small-molecule microarray, 635 nm fluorescence, primary screen (AID 1126).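 Further: printed compound slides probed with Chrdl2 protein at 4 µg/mL for 1 h at 4 C; score merges 667 nm emission intensity with signal to noise over three replicate slides.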 Conditions: fluorescence 635 nm, higher = more signal.
Assay [8] has as its target Concanavalin-A (Canavalia ensiformis) (UniProt P02866). Nature of the assay: compounds binding concanavalin A lectin – biochemical, small-molecule microarray, Alexa647 label, 635 nm, artefact control for SMM control protein annotation, primary screen (AID 1127).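 Further: z combines 667 nm emission intensity with signal-to-noise across three replicate slides.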 As to conditions: ConA-A647 binding fluorescence, higher = more signal.
Assay [9] in a line: compounds binding Alexa647 anti-His antibody – biochemical, small-molecule microarray, 635 nm fluorescence, artefact control for SMM control protein annotation, primary screen (AID 1128).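 Further: score merges feature fluorescence with signal-to-noise for each printed compound spot.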 Conditions: higher = more signal.
For assay [10], the system named is Human papillomavirus type 1a E7 protein (residues 1-88). The assay can be described thus: HPV1a E7 small-molecule binders, primary screen, biochemical, small-molecule microarray, residues 1-88, 635 nm (AID 1129). As to conditions: small-molecule microarray binding, fluorescence 635 nm; higher = more signal.
The target of assay [11] is Focal adhesion kinase 1 (Homo sapiens) (UniProt Q05397). Nature of the assay: PTK2 protein binding on printed compound slides – biochemical, small-molecule microarray, 635/667 nm fluorescence, BSA, DTT, primary screen (AID 1130).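 Further: composite of spot emission at 667 nm and signal to noise over triplicate slides.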 Conditions: 635 nm fluorescence, higher = more signal.
Chain of Focal adhesion kinase 1 (Homo sapiens) (Q05397 whole entry, looked up): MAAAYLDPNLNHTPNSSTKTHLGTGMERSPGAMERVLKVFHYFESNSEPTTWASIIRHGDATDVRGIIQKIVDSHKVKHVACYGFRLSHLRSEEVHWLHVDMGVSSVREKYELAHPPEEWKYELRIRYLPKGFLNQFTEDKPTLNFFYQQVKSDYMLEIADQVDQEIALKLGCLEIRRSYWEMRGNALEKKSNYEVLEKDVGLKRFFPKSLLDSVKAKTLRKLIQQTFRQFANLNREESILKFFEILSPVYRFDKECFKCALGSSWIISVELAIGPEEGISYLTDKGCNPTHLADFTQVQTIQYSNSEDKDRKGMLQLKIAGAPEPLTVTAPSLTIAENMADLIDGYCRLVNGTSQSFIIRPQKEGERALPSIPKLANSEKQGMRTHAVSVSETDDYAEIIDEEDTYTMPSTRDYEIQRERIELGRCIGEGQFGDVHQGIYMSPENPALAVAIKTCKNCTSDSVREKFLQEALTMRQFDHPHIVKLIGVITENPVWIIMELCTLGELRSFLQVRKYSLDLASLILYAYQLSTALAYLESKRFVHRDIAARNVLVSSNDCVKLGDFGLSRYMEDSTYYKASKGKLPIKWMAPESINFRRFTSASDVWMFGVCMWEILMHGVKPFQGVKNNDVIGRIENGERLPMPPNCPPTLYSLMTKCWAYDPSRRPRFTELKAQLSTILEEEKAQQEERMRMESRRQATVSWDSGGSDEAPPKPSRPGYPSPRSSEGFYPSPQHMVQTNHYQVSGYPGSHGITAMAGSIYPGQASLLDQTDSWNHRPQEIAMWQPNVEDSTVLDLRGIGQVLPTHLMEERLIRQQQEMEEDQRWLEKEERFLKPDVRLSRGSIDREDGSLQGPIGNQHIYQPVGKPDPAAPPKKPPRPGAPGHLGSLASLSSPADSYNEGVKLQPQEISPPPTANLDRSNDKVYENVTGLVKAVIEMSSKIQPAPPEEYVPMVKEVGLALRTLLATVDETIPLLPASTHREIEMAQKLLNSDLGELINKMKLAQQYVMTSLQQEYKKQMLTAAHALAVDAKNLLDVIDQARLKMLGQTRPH
Assay [12] relates to Fibrinogen (Alexa647-labelled). Nature of the assay: Alexa647-fibrinogen binding to printed small molecules – biochemical, small-molecule microarray, 635/667 nm fluorescence, artefact control for SMM control-protein annotation, profiling panel (AID 1131).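 Further: z-score merges 667 nm fluorescence with per-spot signal-to-noise over triplicate slides.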 As to conditions: fibrinogen-A647 binding fluorescence, higher = more signal.
Assay [13] deals with Follistatin (Homo sapiens) (UniProt P19883). The assay can be described thus: FST protein binding to printed compounds – biochemical, small-molecule microarray, 635/667 nm fluorescence, primary screen (AID 1132). Conditions: 635 nm fluorescence, higher = more signal.
Chain of Follistatin (Homo sapiens) (P19883 whole entry, looked up): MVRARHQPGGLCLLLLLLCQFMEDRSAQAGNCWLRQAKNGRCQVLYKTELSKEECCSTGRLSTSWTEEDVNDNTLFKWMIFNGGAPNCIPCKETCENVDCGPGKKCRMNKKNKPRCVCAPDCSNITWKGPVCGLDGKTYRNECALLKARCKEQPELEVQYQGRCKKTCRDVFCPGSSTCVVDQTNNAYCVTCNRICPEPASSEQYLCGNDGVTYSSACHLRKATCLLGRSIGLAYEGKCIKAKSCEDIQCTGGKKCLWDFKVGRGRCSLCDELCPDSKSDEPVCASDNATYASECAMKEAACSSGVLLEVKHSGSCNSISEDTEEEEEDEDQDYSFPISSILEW
Assay [14] concerns the target Fibroblast growth factor 2 (Homo sapiens) (UniProt P09038). Nature of the assay: basic fibroblast growth factor binding to printed compounds – biochemical, small-molecule microarray, 635/667 nm fluorescence, primary screen (AID 1133). As to conditions: FGF2, fluorescence 635/667, higher = more signal.
Assay [15] can be described thus: JC-1 mitochondrial potential readout, lung cancer cells – cell-based, A549, JC-1 fluorescence, basal, 24 h, 100 nL, profiling panel (AID 1138).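 Further: A549 lung adenocarcinoma cells under basal conditions with no added stimulus; test concentration not given here.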 Conditions: higher = more signal.
For the next assay, the system named is Lefty1. The assay can be described thus: Lefty1 protein binding to printed compounds – biochemical, small-molecule microarray, 635/667 nm fluorescence, primary screen (AID 1139). As to conditions: fluorescence 635/667, higher = more signal.
Assay [16] concerns wheat germ agglutinin (Triticum aestivum), Alexa647-labelled. The assay can be described thus: Alexa647-WGA lectin binding to printed small molecules – biochemical, small-molecule microarray, 635/667 nm fluorescence, artefact control for SMM control-protein annotation, profiling panel (AID 1140).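 Further: score merges 667 nm feature emission with signal to noise over triplicate slides.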 As to conditions: WGA-A647 binding, 635 nm fluorescence, higher = more signal.
For assay [17], the target named is Luciferin 4-monooxygenase (Photinus pyralis) (UniProt P08659). The assay can be described thus: inhibition of purified Photinus pyralis luciferase – biochemical, luminescence, purified enzyme, 2006 set, primary screen (AID 1141).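 Further: cell-free assay with purified firefly luciferase at 100 ng per well in PBS; test concentration not given here.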 As to conditions: purified firefly luciferase, SteadyGlo luminescence, 30 min; higher = more signal, called active from +8 up or from −8 down.
Chain of Luciferin 4-monooxygenase (Photinus pyralis) (P08659 whole entry, looked up): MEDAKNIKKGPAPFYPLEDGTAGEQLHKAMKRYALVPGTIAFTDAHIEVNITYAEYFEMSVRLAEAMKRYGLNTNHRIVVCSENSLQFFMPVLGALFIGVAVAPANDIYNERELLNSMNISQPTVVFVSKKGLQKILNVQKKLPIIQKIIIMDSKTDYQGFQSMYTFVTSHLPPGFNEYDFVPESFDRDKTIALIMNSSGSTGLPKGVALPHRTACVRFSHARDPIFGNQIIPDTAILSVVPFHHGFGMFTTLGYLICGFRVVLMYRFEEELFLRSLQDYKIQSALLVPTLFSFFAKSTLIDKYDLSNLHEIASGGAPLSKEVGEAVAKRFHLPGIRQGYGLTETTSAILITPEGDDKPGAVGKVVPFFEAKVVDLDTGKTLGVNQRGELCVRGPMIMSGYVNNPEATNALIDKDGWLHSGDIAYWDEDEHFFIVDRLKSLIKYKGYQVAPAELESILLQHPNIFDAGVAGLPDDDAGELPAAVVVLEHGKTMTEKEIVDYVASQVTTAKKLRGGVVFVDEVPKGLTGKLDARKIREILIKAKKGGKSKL

Activity calls are given as the source filed them.

Chain of Concanavalin-A (Canavalia ensiformis) (P02866 whole entry, looked up): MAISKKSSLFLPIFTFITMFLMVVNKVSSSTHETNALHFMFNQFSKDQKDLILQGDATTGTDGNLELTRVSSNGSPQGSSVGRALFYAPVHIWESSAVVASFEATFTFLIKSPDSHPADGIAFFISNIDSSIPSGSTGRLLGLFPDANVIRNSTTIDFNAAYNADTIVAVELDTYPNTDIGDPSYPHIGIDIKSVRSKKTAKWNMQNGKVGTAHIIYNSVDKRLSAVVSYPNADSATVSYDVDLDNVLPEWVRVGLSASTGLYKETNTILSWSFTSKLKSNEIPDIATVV
Chain of Albumin (Bos taurus) (P02769 whole entry, looked up): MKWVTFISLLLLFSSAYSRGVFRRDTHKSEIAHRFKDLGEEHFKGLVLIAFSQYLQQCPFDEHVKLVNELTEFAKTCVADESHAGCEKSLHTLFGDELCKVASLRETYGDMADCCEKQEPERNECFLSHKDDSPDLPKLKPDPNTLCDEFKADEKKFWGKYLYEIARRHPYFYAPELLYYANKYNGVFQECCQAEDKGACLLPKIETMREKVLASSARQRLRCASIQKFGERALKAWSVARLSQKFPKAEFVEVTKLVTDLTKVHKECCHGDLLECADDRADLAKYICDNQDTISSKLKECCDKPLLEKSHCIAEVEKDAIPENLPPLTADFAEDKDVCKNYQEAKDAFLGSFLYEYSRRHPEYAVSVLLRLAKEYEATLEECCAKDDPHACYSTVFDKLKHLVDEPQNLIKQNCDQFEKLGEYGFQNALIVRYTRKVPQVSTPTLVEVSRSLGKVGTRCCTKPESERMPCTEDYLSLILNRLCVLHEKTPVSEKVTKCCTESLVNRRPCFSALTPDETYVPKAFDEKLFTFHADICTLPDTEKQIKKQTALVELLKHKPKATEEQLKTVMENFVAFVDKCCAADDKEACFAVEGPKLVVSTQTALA
Chain of Fibroblast growth factor 2 (Homo sapiens) (P09038 whole entry, looked up): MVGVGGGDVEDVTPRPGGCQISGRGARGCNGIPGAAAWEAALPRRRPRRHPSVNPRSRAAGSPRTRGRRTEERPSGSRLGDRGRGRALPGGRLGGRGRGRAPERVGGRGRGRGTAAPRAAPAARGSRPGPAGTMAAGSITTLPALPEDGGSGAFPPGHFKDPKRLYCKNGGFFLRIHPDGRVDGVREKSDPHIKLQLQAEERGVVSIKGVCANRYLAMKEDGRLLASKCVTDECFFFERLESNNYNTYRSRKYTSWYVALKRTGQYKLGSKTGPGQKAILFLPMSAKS

As to `COCCOC(=O)N1C(=O)[C@@]2(c3cc(C#Cc4ccc(OC)cc4)ccc31)[C@H](c1ccc(O)cc1)N1[C@H](c3ccccc3)[C@H](c3ccccc3)OC(=O)[C@H]1[C@@H]2C(=O)N1CCc2cc(OC)c(OC)cc2C1`, the composite z-score was 0.595 with Albumin (Bos taurus); 0.327 in [2]; -0.0877 in assay [3]; 0.117 in assay [4]; 0.75 in [5]; 0.16 in [6]. Also, the composite z-score in the assay on Sam68 (KHDRBS1) is 1.28; in assay [7], 0.252; in assay [8], 1.12; in assay [9], 0.744; in [10], 0.7; in assay [11], 1.02. For the same compound, the composite z-score worked out at 0.935 in [12]; 1.02 in assay [13]; 0.413 in assay [14]; 0.785 in the assay with Lefty1; 0.555 in assay [16]. In addition, in assay [1], the composite Z-score is 0.536 (inactive). Besides, the z-score in assay [15] is -0.734; in assay [17], 0.644 (inactive).

In the case of `O=C(CS)NCCCCCCNC(=O)[C@@H]1C[C@@H]2C(=O)N[C@@H](Cc3ccccc3)C(=O)N2[C@@H]1c1cccc(OCCO)c1`, the composite z-score with Albumin (Bos taurus) was -0.623; in assay [2], 0.169; in assay [3], -0.0248; in [4] it was 0.567; in [5] it was 2.28; in [6], -0.488. Further, the composite z-score in the assay on Sam68 (KHDRBS1) was found to be 1.29; in assay [7] it was 0.892; in assay [8], 1.15; in assay [9], 3.09; in assay [10], 1.23; in assay [11], 0.385. Moreover, the composite z-score was determined as 0.54 in assay [12]; 1.33 in assay [13]; 1.76 in [14]; 0.823 in the assay with Lefty1; 0.1 in [16]. Further, the composite Z-score in assay [1] was 0.439 (inactive). Further, the results for the z-score in [15] and in assay [17] were -0.714 and -1.09 (inactive), respectively.

`COCCOC(=O)N1C(=O)[C@@]2(c3cc(C#CCC(C(=O)OC)C(=O)OC)ccc31)[C@H](C(=O)Nc1nc3ccccc3s1)[C@H]1C(=O)O[C@H](c3ccccc3)[C@H](c3ccccc3)N1[C@@H]2c1ccccc1OCCO`: the composite z-score in the assay with Albumin (Bos taurus) is 0.893; in assay [2], -0.0343; in assay [3], -0.0956; in assay [4], 0.559; in [5], 1.9; in assay [6], 0.581. Also, the composite z-score was 1.29 in the assay with Sam68 (KHDRBS1); -0.0859 in assay [7]; 1.19 in assay [8]; 1.41 in assay [9]; 1.22 in [10]; 0.714 in [11]. Moreover, the composite z-score in assay [12] was 0.965; in [13], 0.602; in [14] it was 0.579; in the assay on Lefty1 it was 0.275; in [16] it was 1.2. The composite Z-score in assay [1] is 0.259 (inactive). The z-score in assay [15] was -2.07; in [17] it was -1.56 (inactive).

Regarding `C[N+](C)(C)CCCCNC(=O)[C@H]1C[C@H]2C(=O)N3CCC[C@H]3C(=O)N2[C@H]1c1cccc(OCCO)c1`, the composite z-score in the assay with Albumin (Bos taurus) is -1.75; in assay [2], -0.0663; in assay [3], -0.0942; in [4], 0.73; in assay [5] it was 0.647; in assay [6], 0.815. The composite z-score is -0.531 in the assay with Sam68 (KHDRBS1); 1.3 in assay [7]; -0.303 in assay [8]; 3.3 in assay [9]; -1.41 in [10]; -0.444 in assay [11]. For the same compound, the composite z-score in assay [12] was -0.944; in assay [13] it was 1.43; in [14], 1.41; in the assay with Lefty1, 0.974; in [16], -1.48. Besides, in assay [1], the composite Z-score was -0.166 (inactive). Besides, the z-score is -0.613 in [15] and -0.677 (inactive) in assay [17].

`C=CC[C@@]1(C(=O)NCCN2CCOCC2)N=C(c2ccc(OCCCO)cc2)O[C@@H]1c1ccccc1N=[N+]=[N-]`: the composite z-score with Albumin (Bos taurus) is 0.711; in assay [2], -0.396; in assay [3], -0.109; in assay [4] it was 0.716; in [5], 1.62; in assay [6] it was 0.232. Also, the composite z-score was 0.176 in the assay with Sam68 (KHDRBS1); 0.703 in assay [7]; -0.572 in assay [8]; 0.373 in assay [9]; 0.126 in [10]; 0.503 in assay [11]. Further, the composite z-score in [12] was determined as 0.161; in assay [13] it was 1.36; in assay [14], 0.399; in the assay on Lefty1, 0.113; in assay [16], 1.18. For the same compound, in assay [1], the composite Z-score is 0.346 (inactive). Further, the z-score in assay [15] was 0.404; in assay [17], -5.94 (inactive).
